The results in this text go back to PubChem BioAssay (NCI).

Compounds without any hit were thinned out: in the full panel of roughly 83,000, 20% have a hit.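 How to read the values: 0–100, growth inhibition (40 = 60% inhibited); 0, no net growth; -100 to 0, cell death (-40 = 40% of starting cells died; -100 = all dead).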 A number with no mark means an inactive call. Active and inactive are the calls of the source. Rule for the calls: active = growth percent below 10; inactive = the rest.

Assay in all cases: NCI-60 one-dose screen, 48 h (100 = growth as untreated, 0 = no growth, -100 = all killed)
Settings in all cases: 10 µM unless noted

The subject of assay [1] is NCI-H23 lung.
In assay [2] the test system is NCI-H226 lung.
Assay [3] deals with NCI-H322M lung.
For assay [4], the system named is HOP-62 NSCLC.
Assay [5] has as its system NCI-H460 lung.
The subject of assay [6] is HOP-92 NSCLC.
The subject of assay [7] is NCI-H522 lung.
In assay [8] the test system is A549/ATCC NSCLC.
Assay [9] concerns 786-0 renal.
The subject of assay [10] is COLO 205 colon.

For the molecule `CCN1C(=O)N(CC)C2C1NN=c1s/c(=C\c3ccccn3)c(=O)n12` (stereo not given), the growth was 34.5% in assay [1]; 92.2% in assay [2]; 45.8% in assay [3]; 11.6% in assay [4]; 8.89% (active) in assay [5]; 37.3% in assay [6]. Moreover, the growth in [7] was 15.1%; in [8], 32.5%; in assay [9] it was 22.3%; in assay [10], -2.81% (active).

Take `COc1ccc(NC(=O)CSc2nc3ccccc3c(=O)n2Cc2cc(OC)c(OC)c(OC)c2)cc1`: the growth in assay [1] was 92.5%; in assay [2], 88.3%; in [3], 94.5%; in [4] it was 91.4%; in assay [5], 101%; in [6], 58.8%. The growth was 66.7% in [7], 99.3% in assay [8], 92.5% in assay [9] and 107% in assay [10].

As to `O=[N+]([O-])c1ccc(S(=O)(=O)N2CCN(c3ccnc4cc(Cl)ccc34)CC2)c([N+](=O)[O-])c1`, the growth is 97.2% in assay [1]; 83.7% in assay [2]; 107% in [3]; 96.4% in assay [4]; 99.2% in assay [5]; 82.1% in assay [6]. The growth in assay [7] is 46.1%; in assay [8] it was 99.2%; in assay [9], 80.8%; in assay [10] it was 91.4%.

In the case of `Cc1ccnc2nc(C(=O)OCC(=O)Nc3ccc(-c4ccccc4)cc3)nn12`, the growth is 99.5% in assay [1]; 110% in assay [2]; 112% in [3]; 94.5% in [4]; 119% in assay [5]; 69.7% in [6]. Also, the growth was 107% in assay [7], 99.3% in assay [8], 99.8% in assay [9] and 104% in assay [10].

As to `COc1ccc2c(c1)C=CC(C#N)N2C(=O)c1ccccc1` (stereo not given), the growth in assay [1] is 26.4%; in assay [2], 61.6%; in [3] it was 53.9%; in assay [4], 34.6%; in assay [5], 5.09% (active); in assay [6], 34%. In addition, the growth in assay [7] was 1.91% (active); in assay [8] it was 21.2%; in [9], 23.4%; in [10], -43.7% (active).

For `O=C1C2=C(C(=O)c3c(O)ccc(O)c31)N(c1cccnc1)Cc1ccccc1O2`, the growth was -5.92% (active) in assay [1]; 19.2% in assay [2]; 23.9% in assay [3]; -3.72% (active) in [4]; 7.48% (active) in assay [5]; -89.9% (active) in assay [6]. Moreover, the growth was -77.9% (active) in assay [7], 31.6% in [8], -86.7% (active) in assay [9] and -60.9% (active) in [10].

Regarding `O=C(Nc1ccc(I)cc1)c1cccc([N+](=O)[O-])c1O`, the growth is -6.76% (active) in assay [1]; 20.5% in assay [2]; 20.9% in assay [3]; 23.5% in assay [4]; 17.5% in assay [5]; -4.99% (active) in assay [6]. Also, the growth in assay [7] was 1.75% (active); in [8], 14.5%; in assay [9], 16.6%; in [10], 7.78% (active).

With `O=C1NCC(c2cc3ccccc3[nH]c2=O)Nc2ccccc21` (stereo not given), the growth in assay [1] was 97.4%; in assay [2], 98.4%; in [3], 100%; in assay [4], 90.6%; in assay [5] it was 105%; in [6], 104%. The growth was 88.6% in assay [7], 92.4% in assay [8], 100% in [9] and 107% in assay [10].

With `COc1ccc(-c2cn[nH]c2-c2cc(OC)c3c(c2)OCCO3)cc1`, the growth in [1] was 25.6%; in assay [2] it was 57.1%; in assay [3], 50.7%; in assay [4], 24%; in assay [5], 4.65% (active); in assay [6] it was 46.6%. Also, the growth was -22.8% (active) in assay [7], 30% in assay [8], 33% in [9] and -59.5% (active) in assay [10].

Consider `Cc1nc2sccn2c1-c1csc(Nc2ccccc2Cl)n1`, for which the growth in assay [1] was 38.2%; in assay [2], 57.7%; in assay [3], 64.4%; in assay [4], 54.2%; in [5], 35.3%; in [6], 60.9%. For the same molecule, the growth was 41.9% in [7], 34.4% in [8], 55.3% in [9] and 41.6% in assay [10].

Take `COc1ccc(C(=O)c2cc(OC)c(OC)c(OC)c2)cc1/C=C/C(=O)c1ccc(O)cc1`: the growth was 18.5% in [1]; 58.5% in [2]; 70.7% in [3]; 88.9% in assay [4]; 9.99% (active) in [5]; 42.8% in assay [6]. Further, the growth in assay [7] is -79.3% (active); in [8], 68.9%; in [9] it was 26.4%; in [10], 54.3%.

For `COC(=O)CCCCCN=Cc1c(O)c(O)c(C(C)C)c2cc(C)c(-c3c(C)cc4c(C(C)C)c(O)c(O)c(C=NCCCCCC(=O)OC)c4c3O)c(O)c12`, the growth in assay [1] is 19.3%; in [2], 54.9%; in [3] it was 32%; in [4], 18.8%; in [5], 8.12% (active); in [6] it was -5.66% (active). The growth is -21.8% (active) in assay [7], 20.8% in assay [8], 28.1% in [9] and 13.6% in assay [10].

In the case of `COc1cc(C2C3=C(COC3=O)Nc3c2ccc2c3CCCC2)cc2c1OCO2` (stereo not given), the growth in [1] was 16.4%; in [2] it was -5.06% (active); in assay [3], 47%; in assay [4], 21.9%; in [5] it was 3.74% (active); in assay [6], 127%. Also, the growth was -35.1% (active) in assay [7], 25% in [8], 18.7% in [9] and -67.7% (active) in [10].
